Reference: PubChem BioAssay (NCI)
This is part of a sample that, as a whole, favours compounds with a hit. Of some 79,000 tested, about 15% had one in any assay. Rule as the data show it: active = growth inhibition above about 70%; inactive = the rest.

Key:
[1] = NCI Yeast Anticancer Drug Screen. Data for the rad50 strain (AID 155);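 also: 0% = growth of vehicle-only cultures of the same strain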; details: S. cerevisiae rad50 strain growth inhibition; at 50.0 µM; hits give high values
Procedure, shortened: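 Vehicle-treated cultures provide the reference for the growth inhibition reported for compound-exposed, repair-deficient yeast.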

[2] = NCI Yeast Anticancer Drug Screen. Data for the mec2-1 strain (AID 157); details: S. cerevisiae mec2-1 strain, at 50.0 µM, hits give high values
Procedure, shortened: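 mec2-1 yeast strain, carrying an alteration in DNA damage repair or cell cycle control, was exposed to compounds; growth inhibition was measured relative to vehicle-treated controls.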

[3] = NCI Yeast Anticancer Drug Screen. Data for the cln2 rad14 strain (AID 165);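 also: 0% = growth equal to vehicle treated cultures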; details: S. cerevisiae cln2 rad14 strain, at 50.0 µM, hits give high values
Procedure, shortened: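 Yeast carrying cln2 and rad14 alterations (cell cycle control and DNA damage repair) were exposed to compounds. Growth inhibition was measured against vehicle-treated controls.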

[4] = NCI Yeast Anticancer Drug Screen. Data for the mlh1 rad18 strain (AID 175); details: S. cerevisiae mlh1 rad18 strain growth inhibition; at 50.0 µM; hits give high values
Procedure, shortened: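 Growth inhibition of the yeast strain was measured after compound exposure and expressed relative to vehicle-treated controls. The strain carries defined defects in DNA damage repair.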

[5] = NCI Yeast Anticancer Drug Screen. Data for the bub3 strain (AID 167); details: S. cerevisiae bub3 mutant strain, at 50.0 µM, hits give high values
Procedure, shortened: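 Mutant yeast screening strain plus compound; vehicle-treated cultures serve as the 0% inhibition reference.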

[6] = NCI Yeast Anticancer Drug Screen. Data for the sgs1 mgt1 strain (AID 161);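 also: 0% = growth of cultures given vehicle only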; details: S. cerevisiae sgs1 mgt1 strain, at 50.0 µM, hits give high values
Procedure, shortened: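 Yeast cells carrying a defined DNA-repair defect were exposed to test compounds. Growth inhibition was measured relative to vehicle-treated controls.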

Measured: growth inhibition

CCCCC(C(=O)O)C(=O)O
inactive: [1] -15.3% | [2] -13.4% | [3] 1.1% | [4] -18.4%

O=C(/C=C/c1cccs1)c1ccc(Cl)cc1
inactive: [1] -26.6% | [2] -41.3% | [3] -2.8% | [5] 2.2% | [4] -4.35%

CCCCCC(O)C(C)C (configuration not stated)
inactive: [1] 1.5% | [2] -2.55% | [3] -36.8% | [5] 15.7% | [4] 6.8%

O=C1C=C2CCC[C@H]3OC(=O)C[C@@]23CC1
inactive: [1] 12.4% | [2] 16.2% | [3] 28.4% | [5] -0.95% | [4] 27.4%

CC(=O)CC(=O)Nc1ccc(C)c(C)c1
inactive: [1] -4.6% | [2] 2.15% | [3] 7.95% | [5] 40% | [4] 12.5%

O=C(c1ccc(Br)cc1)C(C(c1ccccc1)N1CCOCC1)N1CCOCC1 (configuration not stated)
inactive: [1] 3.1% | [2] -1.1% | [3] -19.5% | [5] -20.6% | [4] 31.9%

Nc1ccc(N=Nc2ccc(N)cc2)cc1
inactive: [1] 12.7% | [2] 6.5% | [3] -8.9% | [5] 11.2% | [4] 2.5%

O=C(N/N=C\c1ccc([N+](=O)[O-])cc1)Nc1cccc2ccccc12
inactive: [1] -49% | [2] 13.3% | [3] -14.4% | [5] -1% | [4] -41.8%

Cc1ccc(SCc2ccc(Cl)cc2)nn1
inactive: [1] 4.05% | [2] 0.3% | [3] -13.8% | [5] 26.8% | [4] -5%

CCOC(=O)C1C(c2ccc(N(C)C)cc2)c2cc3c(cc2OC1(C)N1CCCC1)OCO3 (configuration not stated)
inactive: [1] -13.6% | [2] 9.1% | [3] 14.3% | [5] -3.15% | [4] 2.85%

CN(C)c1ccc(S(=O)(=O)c2ccc3nc(N)nc(N)c3c2)cc1
inactive: [1] 29.2% | [2] 16.2% | [3] -26.5% | [5] -5.9% | [4] 3.85%

COC(=O)CC1(O)C=CCCC1c1ccccc1 (configuration not stated)
inactive: [1] -23.2% | [2] -7.6% | [6] 2.35% | [5] -7.5% | [4] -35%

COc1ccc(/C(Cl)=C(\C=O)c2cc(OC)c(OC)c(OC)c2)cc1OC
inactive: [1] -0.9% | [2] 23.1% | [3] 13.8% | [5] -3.45% | [4] 13.9%

CC(=O)OCC1OC(OC(C)=O)C(NC(=O)c2ccc(Br)cc2)C(OC(C)=O)C1OC(C)=O (configuration not stated)
inactive: [1] 42.1% | [2] 19.4% | [3] 19.6% | [5] -1.1% | [4] 31.8%

C=CCOC(=O)Nc1cc(Cl)ccc1C
inactive: [1] 3.9% | [2] 1.2% | [3] -9.25% | [4] -9.8%

O=C(O)C1CC[N-]CC1.O=C(O)C1CC[N-]CC1.[NH2-].[NH2-].[Pt+4]
inactive: [1] -5.4% | [2] 14.8% | [3] 12.7% | [5] 2.6% | [4] 18.4%

CCCCS/C=C\C(=O)OCC
inactive: [1] 18.9% | [2] -22.8% | [3] -44% | [5] 0.15% | [4] -15.4%

Cc1nc2c(N3CCCCC3)ncnc2o1
inactive: [1] 7.3% | [2] -0.85% | [3] -28.7% | [5] -13.8% | [4] 4.05%

O=C(NC1c2ccccc2CCc2ccccc21)C(F)(F)F
inactive: [1] 27.7% | [2] -7.75% | [3] 3.05% | [5] 15.3% | [4] 22.6%

CCOP(=O)(OCC)/C(C#N)=C\c1ccc(N(C)C)cc1
inactive: [1] 13.5% | [2] 6.3% | [3] -13.7% | [5] 6.35% | [4] -0.65%

CN(C)CCC(=O)c1cccc(O)c1
inactive: [1] -27.9% | [2] -19% | [3] -37.6% | [5] -9.45% | [4] -10.2%

CSc1nc(COC(=O)NC(C)C)c(COC(=O)NC(C)C)n1Cc1ccccc1
inactive: [1] 2.45% | [2] 3.7% | [3] 1.65% | [5] 5.4% | [4] 2.5%

CC(C)(C)/C(=N\O)c1ccccc1
inactive: [1] -8.8% | [2] -13.6% | [3] -8.05% | [5] -17.4% | [4] -23.3%

Cc1nc(N)nc2c1ncn2CCO
inactive: [1] 14.6% | [2] 16.1% | [3] -4.25% | [5] 24.9% | [4] 9.85%

Cc1ccccc1N1CCN(CC(O)Cc2ccccc2)CC1 (configuration not stated)
inactive: [1] 19.6% | [2] 10% | [3] -6.85% | [5] 15.1% | [4] 21.1%

COc1ccc(C(=O)NC(=S)Nc2cccc([N+](=O)[O-])c2)cc1
inactive: [1] -7.3% | [2] 29.9% | [3] -21.6% | [5] 24.6%

CC1=CC2N(C=C1)C(c1cccc([N+](=O)[O-])c1)=NON2c1cc(C)ccn1 (configuration not stated)
inactive: [1] 7.05% | [2] 0.95% | [3] 13.6% | [5] -1% | [4] 23.9%

Cc1cc2c(=O)cc(-c3ccncc3)oc2c(C(N)=O)c1C
inactive: [1] 14.8% | [2] 4.2% | [3] -1% | [5] 17.6% | [4] 22.5%

COC(=O)c1ccc(C(=O)OC)c2nc3cc(C)ccc3nc12
inactive: [1] -39.1% | [2] -2.3% | [3] 10.1% | [5] 8.65% | [4] 14.4%

CCOC(=O)Nc1cc(Cl)c2ncn(C(=O)OCC)c2n1
inactive: [1] 40.3% | [6] 10.9% | [3] 18.9% | [5] 3.05% | [4] 17.9%
